Measured values published in the supplement of paper PMC10646978.
± gives the standard deviation.

Assays:
Details in all cases: modulator concentration 10 µM
[1] = test system: RAW-Dual (murine macrophage reporter line); assay: NF-kB reporter (SEAP) activity fold change vs agonist alone; higher = enhanced NF-kB activity
In short: (§1)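 Overnight stimulation with a PRR agonist followed pre-incubation for 1 hour at 37 °C with compound at 10 μM final. This was done in RAW-Dual murine macrophage reporter cells seeded at 50 000 per well in 384-well plates. NF-κB (SEAP, QUANTI-Blue absorbance at 620 nm) and IRF (Lucia luciferase, QUANTI-Luc luminescence) were read from the supernatant. Each reporter's fold change relative to the mean agonist-only control on the same plate was averaged over replicate plates.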

[2] = test system: RAW-Dual (murine macrophage reporter line); assay: IRF reporter (Lucia luciferase) activity fold change vs agonist alone; higher = enhanced IRF activity
In short: as §1

[3] = test system: RAW-Dual (murine macrophage reporter line); assay: viability score (confluency relative to resting cells, overnight) (fraction); higher = more viable, active = viable (0.7 or more)
In short: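 RAW-Dual macrophages in 384-well plates were treated overnight with compound at 10 μM final. IncuCyte imaging recorded confluency, and IncuCyte software built two confluency masks across every imaged well. The viability score expresses confluency relative to resting cells and was judged against a cutoff, which a compound met only if both masks exceeded 70% of resting cells.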

[4] = agonist: CpG ODN 1826 0.5 ug/mL

| Structure (SMILES) | NF-kB reporter [1, 4] | NF-kB reporter ([1]; agonist: LPS 0.1 ug/mL) | NF-kB reporter ([1]; agonist: MPLA […]) | IRF reporter ([2]; agonist: 3'3'-cGAMP 10 ug/mL) | IRF reporter ([2]; agonist: LPS 0.1 ug/mL) | IRF reporter ([2]; agonist: MPLA […]) | viability score [3] |
| --- | --- | --- | --- | --- | --- | --- | --- |
| CCC(=O)Nc1ccc(S(=O)(=O)N2CCSC(c3ccccc3C)CC2)c(C)c1 (stereo not drawn) | 0.688 ± 0.045 | 0.88 ± 0.11 | 0.937 ± 0.087 | 0.412 ± 0.018 | 0.996 ± 0.085 | 0.988 ± 0.17 | 0.994 (active) |
| CC(C(=O)N1CCN(S(=O)(=O)C2CC2)CC1)n1nc2c(cc1=O)CCC2 (stereo not drawn) | 0.928 ± 0.086 | 1.06 ± 0.095 | 0.934 ± 0.082 | 0.977 ± 0.091 | 0.964 ± 0.1 | 0.904 ± 0.19 | 1.01 (active) |
| CCN(CC)c1ccc2cc(-c3nnc(NCc4ccccc4)s3)c(=O)oc2c1 | 1.12 ± 0.15 | 1.14 ± 0.072 | 0.912 ± 0.07 | 0.598 ± 0.026 | 1.47 ± 0.25 | 1.28 ± 0.22 | 0.997 (active) |
| CC12C=CC(CO)(O1)C1C(=O)NC(=O)C12 (stereo not drawn) | 1.26 ± 0.1 | 1.07 ± 0.066 | 0.838 ± 0.082 | 0.907 ± 0.047 | 0.469 ± 0.027 | 0.32 ± 0.027 | 0.783 (active) |
| O=C(CC1CC1)N1CCN(c2cc(C(F)(F)F)ncn2)CC1 | 0.929 ± 0.04 | 0.963 ± 0.081 | 1.29 ± 0.13 | 1.04 ± 0.091 | 1.04 ± 0.18 | 1.01 ± 0.43 | 1.01 (active) |
| Cc1nnc(NN=Cc2ccc(Cl)c([N+](=O)[O-])c2)[nH]c1=O | 1.08 ± 0.12 | 1.02 ± 0.088 | 1.09 ± 0.045 | 1.01 ± 0.17 | 1 ± 0.082 | 1.07 ± 0.13 | 0.997 (active) |
| O=c1[nH][nH]c(=O)c2c(N=Cc3cc4c(cc3[N+](=O)[O-])OCO4)cccc12 | 0.878 ± 0.082 | 0.823 ± 0.074 | 0.961 ± 0.096 | 0.983 ± 0.031 | 1.13 ± 0.18 | 1.22 ± 0.28 | 0.995 (active) |
| O=C1C(Cl)=C(N2CCCCC2)C(=O)N1c1cc(Cl)c(Cl)cc1Cl | 0.743 ± 0.063 | 0.737 ± 0.049 | 0.857 ± 0.03 | 0.352 ± 0.026 | 1.07 ± 0.1 | 1.01 ± 0.15 | 0.993 (active) |
| OCCN(CCO)CC(O)Cn1c2ccc(Br)cc2c2cc(Br)ccc21 (stereo not drawn) | 0.301 ± 0.024 | 0.484 ± 0.035 | 0.617 ± 0.06 | 0.742 ± 0.024 | 1.42 ± 0.24 | 1.35 ± 0.15 | 0.94 (active) |
| Cc1cc(C#N)cc(C)c1Oc1nc(Nc2ccc(C#N)cc2)nc(N)c1Br | 1.15 ± 0.049 | 1.3 ± 0.1 | 1.5 ± 0.14 | 1.39 ± 0.21 | 1.05 ± 0.24 | 1.28 ± 0.42 | 0.97 (active) |
| Cc1ccc(CNC(=O)CN(c2cccc3ccccc23)S(C)(=O)=O)cc1 | 0.97 ± 0.078 | 1.03 ± 0.098 | 0.957 ± 0.073 | 1.08 ± 0.031 | 1.47 ± 0.28 | 1.07 ± 0.096 | 1.01 (active) |
| CC1CCN(C2=NC(=O)C(=Cc3cccc4ccccc34)S2)CC1 | 1.06 ± 0.087 | 0.987 ± 0.076 | 0.954 ± 0.057 | 0.963 ± 0.05 | 1.54 ± 0.23 | 1.2 ± 0.18 | 1.01 (active) |
| CCOC(=O)[C@H](CCc1ccccc1)N[C@H]1CCc2ccccc2N(CC(=O)O)C1=O.Cl | 1.07 ± 0.083 | 0.961 ± 0.17 | 0.987 ± 0.021 | 0.947 ± 0.054 | 0.935 ± 0.076 | 0.967 ± 0.14 | 0.999 (active) |
| NCCCC(=O)O | 1.18 ± 0.28 | 0.974 ± 0.1 | 1.01 ± 0.083 | 0.981 ± 0.04 | 1.3 ± 0.19 | 1.3 ± 0.14 | 0.995 (active) |
